SARS PLP yeast = blocks SARS-CoV papain-like protease in a yeast assay. S. cerevisiae expressing SARS-CoV PLpro, growth rescue. Potency, µM (doses to about 32.9 µM), for the others: at the highest dose activity, positive = growth rescue, most hits filed as activators. 330,000 tested, 0.19% active; calls by dose curve; note: potency is the fitted concentration of half-maximal effect; 0% is about no effect; nearly all actives have a fitted effect of over 55% in size
Pf growth 96h = P. falciparum growth inhibition at 96 hours | AID 504834 | 320,000 tested, 6.9% active | Potency, µM (series often up to 28.7 µM), inactives show at the top dose activity change, negative = inhibition, actives largely listed as inhibitors | P. falciparum luciferase reporter growth, 96 h; note: potency is the fitted concentration of half-maximal effect; % is set by controls: 0 for no effect and ±100 for the full control effect
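P. falciparum expressing integrated firefly luciferase grown in erythrocytes (2% hematocrit, 0.05% parasitemia final) with compounds for 96 hours at 37 C, 5% CO2. Growth inhibition read as loss of luminescence after adding luciferase detection reagent.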
Pf growth 48h = P. falciparum growth inhibition at 48 hours (one generation) | 310,000 tested, 5.9% active | Potency, µM (series often up to 28.7 µM), for the others: at the top dose activity change, negative = inhibition, most hits filed as inhibitors | P. falciparum luciferase growth in erythrocytes, 48 h | AID 504832; note: potency is the fitted concentration of half-maximal effect; % is set by controls: 0 for no effect and ±100 for the full control effect
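In quantitative HTS format, infected erythrocytes bearing luciferase-reporter parasites were treated for a single generation at 37 C. Luminescence after adding detection reagent served as the growth measure.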
HCV inh = inhibitors of hepatitis C virus infection; 340,000 tested, 3.4% active; Huh7.5.1 HCVcc-Cre infection, luciferase reporter, 44 h; AID 651820; Potency, µM (doses to about 41.8 µM), inactives show at the highest dose activity change, negative = inhibition, most hits filed as inhibitors; note: potency is the fitted concentration of half-maximal effect; % is set by controls: 0 for no effect and ±100 for the full control effect
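Reporter virus HCVcc-Cre (~0.5 moi) infects cells exposed to compound; seeding density 1,000 cells/well with 4 h settling beforehand. Luminescence, 15 sec read, taken 44 h post-infection following a 15 min RT substrate incubation.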
HCMV antiviral = human cytomegalovirus inhibition | 410,000 tested, 4.5% active | activity change, negative = inhibition, % at 57.5 µM | HFF cells, HCMV-luciferase reporter, 72 h; stronger effect = lower value | AID 1259415; in the data active = activity change below about -60%; inconclusive = no clear call, values can overlap the other calls; inactive = above about -39%; note: % is set by controls: 0 for no effect and ±100 for the full control effect
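HFF cells seeded 16 h at 37C, treated with compounds, infected with luciferase-reporter HCMV at MOI 1 PFU/cell; luciferase read at 72 h post infection, normalized to buffer-only and Salinomycin controls.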
Sm TGR block = blocks Schistosoma mansoni thioredoxin glutathione reductase. purified TGR, DTNB reduction, TNB absorbance 405 nm. AID 485364. Q962Y6. Potency, µM (titrated, usually from 114 µM), inactives show at the highest dose activity change, negative = inhibition, hits mostly inhibitors. 360,000 tested, 3% active; note: potency is the fitted concentration of half-maximal effect; % is set by controls: 0 for no effect and ±100 for the full control effect; nearly all actives have a fitted effect of over 60% in size
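Kinetic colorimetric format: TGR-catalysed, NADPH-driven DTNB reduction monitored via TNB absorbance. Enzyme dispensed at 20 nM; compound exposure 15 min at room temperature before reaction start.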
An asterisk follows results filed as active; i = inactive; ? = inconclusive; nt = not tested or not shown; [ ] = another dose, or the depositor's remark. In the library only some 15% were active in any assay of this set; here they are far more common. Unless noted, calls come from the whole dose curve; as a rule, active = well fitted curve in the direction sought with a large enough effect; inconclusive = small, poorly fitted or top-dose-only effect, or another doubt; inactive = no such curve, though single readings can be large; an effect the other way counts as inactive or inconclusive.

SMILES	SARS PLP yeast	Pf growth 96h	Pf growth 48h	HCV inh	HCMV antiviral	Sm TGR block
CCN1CCN(CCCNC(=O)C2CCCN(c3nc4c(C)cc(C)cc4s3)C2)CC1 (stereo unspecified)	-2.1%	?	?	10µM*	-4.0	-12.9%
COc1cccc(NC(=O)c2cnn(-c3ccccc3)c2-n2cccc2)c1	nt	nt	nt	nt	-62.5*	5.7%
O=c1[nH]c(C2CCCN(S(=O)(=O)c3ccccc3)C2)nc2c1nnn2Cc1ccccc1Br (stereo unspecified)	?	?	?	1.3%	-14.2	-9.3%
CC(C)OCCCNC1=C(Cl)C(=O)c2ccccc2C1=O	0.4%	4.15µM*	2.94µM*	-4.2%	?	20.9%
O=C(NC(=S)N1CCOCC1)c1cn(-c2ccccc2)nc1-c1ccc(F)cc1	-4.7%	11.7µM*	?	0.0%	-24.7	-13.8%
O=C(c1ccc2c(c1)OCO2)N1CCN(c2ccc(Cl)cc2)CC1	-3.1%	?	-6.7%	9.4%	-35.2	0.0%
CN(CC(=O)Nc1cccc(F)c1)C(=O)CC1CCCCC1	0.6%	?	?	-4.0%	-34.7	5.1%
COc1ccc(N/C=C(\[N+](=O)[O-])S(=O)(=O)c2ccccc2)cc1	2.2%	63.8%	-3.8%	1.8%	52.1	?
Cc1ccc(/C=C2/Sc3ccc(C(=O)NCCN4CCOCC4)cc3NC2=O)cc1	-9.0%	?	?	-0.4%	0.0	6.3%
C/C(=N/NC(=O)c1nnn(-c2nonc2N)c1CSc1ccc(C)cc1)c1ccncc1	nt	nt	nt	nt	-14.3	nt
CC1CCCC(C)N1c1nnc(N)s1 (stereo unspecified)	13.9%	54.2%	35.0%	5.0%[8.37 µM]	6.3	-9.9%
COc1ccc(C2=NN(C(=O)c3cccs3)C(c3ccccc3O)C2)cc1 (stereo unspecified)	-7.1%	?	10.4µM*	?	-94.8*	1.5%
CCN(CC)c1ccc(NC(=O)CN2C(=O)CC(C)(C)S(=O)(=O)c3ccccc32)c(C)c1	-0.3%	8.28µM*	?	8.1%	4.5	-24.5%
NC(=S)N/N=C1/CCSc2ccc3ccccc3c21	5.0%	-3.2%	?	?	?	nt
OCCCNCc1ccc(N(c2ccccc2)c2ccccc2)cc1	-1.3%	2.33µM*	?	?	?	0.1%
Cc1cc(C)nc(/N=C(\N)Nc2ccc(C(C)C)cc2)n1	-1.8%	11.7µM*	?	11.2µM*	-63.0*	-12.8%
Cc1nc(N2CCN(Cc3ccc4c(c3)OCO4)CC2)c2oc3ccccc3c2n1	nt	nt	nt	-8.1%	-29.9	nt
O=C1NC(c2ccccc2)(C(F)(F)F)SC2=CCCCCN12 (stereo unspecified)	17.6%	?	-0.3%	13.6%	28.5	25.1µM*
O=C(COC(=O)C1CC1)Nc1ccc(S(=O)(=O)N2CCOCC2)cc1	2.1%	nt	nt	13.3%	30.8	nt
Cc1cc(C)cc(N(CCC#N)C(=O)COC(=O)c2ccccc2SCC(=O)N2CCCC2)c1	1.4%	11.7µM*	?	0.1%	43.8	-8.5%
CC(C)CN(C(=O)COC(=O)Cc1c[nH]c2ccccc12)c1c(N)n(Cc2ccccc2)c(=O)[nH]c1=O	1.7%	?	?	-13.8%	-18.4	-11.0%
O=C(Cc1c(Cl)cccc1Cl)OCc1ccccn1	-15.5%	?	?	4.7%	?	1.8%
N#CC1(Cc2ccc(Cl)cc2)c2ccccc2C=CN1C(=O)c1ccccc1 (stereo unspecified)	-3.5%	?	nt	-17.8%	-24.9	-3.5%
CCc1ccc(-c2cc(C)no2)cc1S(=O)(=O)N1CCOc2ccc(C)cc21	-1.1%	?	2.94µM*	?	?	-7.1%
O=[N+]([O-])c1cc(-c2csc(NCCc3nc4cc(C(F)(F)F)ccc4n3CCCO)n2)ccc1Cl	nt	nt	nt	?	16.5	nt
SMILES	SARS PLP yeast	Pf growth 96h	Pf growth 48h	HCV inh	HCMV antiviral	Sm TGR block
Cc1ccc(CNc2cc(C)nc3nc(-c4cccc(C)c4)nn23)cc1	nt	nt	nt	nt	69.3	?
CCc1ccc(C2=NN(S(C)(=O)=O)C(c3cccs3)C2)cc1 (stereo unspecified)	-16.8%	0.294µM*	nt	-14.7%	42.2	-22.9%
CCc1c(C(C)S(=O)(=O)c2ccc(C)cc2)[nH]c(=O)n1-c1ccc(C)cc1 (stereo unspecified)	-8.7%	nt	?	-2.4%	5.1	2.82µM*
CC1(C)OC(c2ccccc2)=C/C(=C\C=N\NC(=O)c2ccncc2)O1	0.2%	?	?	-24.8%	-64.1*	-0.5%
O=C(Cn1c(=O)n(CC(=O)NCc2ccccc2)c2ccccc21)NCc1ccccc1	-1.1%	25.7%	-13.3%	7.08µM*	-7.1	-4.3%
COc1ccc(Cl)c(Cn2c(NCc3ccco3)nc3c2c(=O)n(C)c(=O)n3C)c1	16.1%	nt	?	?	-6.5	50.1µM*
Cc1ccc(CNS(=O)(=O)c2ccc(-n3cnnn3)c(C)c2)cc1	4.4%	?	-2.2%	-11.4%	-30.6	-0.1%
COC(=O)c1cc(C)sc1NC(=O)C1CC(=O)NN1Cc1ccccc1 (stereo unspecified)	-13.8%	?	-11.1%	3.4%	-11.2	3.8%
COc1ccc2c(c1)C(C)=CC(C)(C)N2S(=O)(=O)c1ccc(NC(C)=O)cc1	-0.6%	-3.8%	?	6.3%	-89.7*	12.1%
COc1ccc(NC(=O)Nc2nnc(N(C)C3CCCCC3)s2)c(OC)c1	nt	nt	nt	nt	-6.9	0.2%
CN(C)C1(CNC(=O)C2CCC(=O)N(CCc3ccc(Cl)cc3)C2)CCCCC1 (stereo unspecified)	19.4%	-28.8%	?	?	-3.7	-1.5%
COc1cc(/C=C/C(=O)c2c(O)cc(C)oc2=O)cc(OC)c1O	3.1%	-14.2%	nt	-27.5%	-67.5*	100µM*
CCSc1nsc(NC(=O)Nc2cccc(F)c2)n1	-22.7%	64.8%	5.86µM*	10µM*	-97.9*	0.9%
CCCCCCCCCCCCCCCC(=O)OCC(COP(=O)(O)OCC[N+](C)(C)C)OC(=O)CCCCCCCCCCCCCCC (stereo unspecified)	nt	-11.1%	-4.1%	nt	nt	nt
N#Cc1cnn2ccc(-c3ccc4c(c3)CCC4)nc12	-1.1%	10.1%	-5.7%	-8.6%	83.2	-0.6%
CCNc1nc(NCC)n2c(SCC(=O)Nc3cccc(Cl)c3)nnc2n1	8.4%	5.22µM*	11.7µM*	?	nt	-6.4%

Source: PubChem
